Source: PubChem BioAssay
eIF4H FP inh = inhibitors of RNA binding by human eIF4H; eIF4H fluorescence polarization binding assay; inhibition, % at 35 µM; actives 0.94% (n = 290,000);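 also: calls also rest on retests at 20 µM and on dose response follow-up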
PABP1 MLLE inh = blocks PAM2 peptide binding to the PABP1 MLLE domain; GST-MLLE / FITC-PAM2 fluorescence polarization; actives 0.36% (n = 360,000); inhibition, % at 20 µM; in the data active = inhibition above about 35%, passing the limit was not always enough;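 also: plate controls were DMSO wells with GST-MLLE for no effect and wells lacking GST-MLLE protein for full effect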
PERK inh = inhibitors of human PERK kinase | Q9NZJ5 | CHO PERK-DD fusion, SEAP luminescence translation reporter | inhibition, % at 5.6 µM | actives 0.17% (n = 220,000) | AID 1416;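 active = inhibition above the mean inhibition of all tested compounds plus 3 SD, set separately per screening campaign, cut at about 2.9% in these data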;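 also: PERK kinase domain activated by AP20187 dimerizer at 100 nM; 0% = DMSO with dimerizer and 100% = rapamycin at 8.4 µM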
PABP FP inh = blocks human PABP binding to poly(A) RNA; fluorescence polarization; P11940; inhibition, % at 35 µM; actives 1% (n = 290,000);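 also: calls also rest on retests at 20 µM and on dose response follow-up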
eIF4E-4G inh = inhibitors of eIF4E and eIF4G interaction in translation initiation | TR-FRET eIF4E-eIF4GI(517-606) binding, 2 h | actives 0.37% (n = 220,000) | inhibition, % at 21.7 µM | AID 782;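 active = inhibition above about 30%, limit read from the data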;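 also: 0% = full FRET control wells and 100% = background wells lacking eIF4GI fragment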
Starred values were filed as active, the others as inactive; ? = inconclusive; . = not tested or not shown; + = active, no number; [ ] = another dose, or the depositor's remark. Only some compounds are listed: those with a hit (about 1.6% of all), similar ones and a draw of the others. Unless noted, no rule for the calls is given here.

SMILES | eIF4H FP inh | PABP1 MLLE inh | PERK inh | PABP FP inh | eIF4E-4G inh
Cc1cc(-c2cc(-c3ccc(Cl)cc3)nc(N)c2C#N)co1 | ? | -14 | 1 | 44* | 16
CN(C)c1ncc(C2=C(Cl)C(=O)C(N3CCCC3)=C(Cl)C2=O)s1 | . | 41* | 1 | . | 53*[fluorescence artefact?]
Cc1ccc(S(=O)(=O)/N=C2/C=C(C3C(=O)CC(C)(C)CC3=O)C(=O)c3ccccc32)cc1 | 6 | 44* | -1 | 24 | 10
CC(=O)Nc1ccc(N2CCCCC2)c(C(=O)Nc2cccc(C)c2)c1 | -4 | -2 | 0 | -9 | 43*
CCc1ccc(N=C2NC(=O)/C(=C/c3cc(Br)c(OCC(=O)O)c(OC)c3)S2)cc1 | 81* | -16 | . | 37 | .
O=C(NC(=S)NC1CCSC1=O)c1cccc([N+](=O)[O-])c1 (stereo unspecified) | -6 | 42* | . | 7 | .
Cc1ccccc1NC(=O)CSc1nnc(C)c(=O)[nH]1 | -5 | 43* | 1 | 4 | -1
CCOC(=O)CSc1cc(C)nc2ccc(OC)cc12 | -6 | -2 | 0 | -6 | 1
NC(=O)CSc1nnc(-c2ccc3c(c2)OCO3)o1 | 5 | 12 | 0 | -4 | -3
COc1cc(/C=c2\s/c(=C(/C#N)C(=O)N3CCCC3)n(-c3ccccc3)c2=O)ccc1O | 80* | -33 | 0 | 112* | 6
Cc1ccc(NC(=O)CN(C)CC(=O)Nc2ccccc2C#N)cc1 | + | 15 | -1 | 60 | -5
CCOC(=O)c1cc(C)sc1/N=C/C1=C(O)CCCC1=O | 55* | 29 | -1 | 0.3* | -4
CCCCN1C(=O)NC(c2cccc([N+](=O)[O-])c2)C(C(=O)OCC)=C1C (stereo unspecified) | . | -11 | . | . | .
Cc1ccnc(SCC(=O)N2CCc3ccccc32)n1 | 2 | -9 | . | -4 | .
CSCCC(NC(=O)c1ccccc1)C(=O)OCC(=O)Nc1ccc(C)c(Cl)c1 (stereo unspecified) | 6 | -7 | 1 | 11 | 1
Cc1cc(C(=O)CSc2nc3ccccc3[nH]2)c(C)n1Cc1ccco1 | 87* | -80 | -1 | + | 19
COc1ccccc1C(N)=S | 0 | 40* | 1 | 9 | -2
Cc1cc2ncn(-c3ncccc3[N+](=O)[O-])c2cc1C | -10 | 61* | . | 8 | .
CCc1c(C)sc(NC(=O)c2ccco2)c1C(=O)N1CCOCC1 | 14 | 40* | 0 | -2 | -1
O=C1N/C(=C/c2cccn2-c2ccc(F)cc2)C(=O)N1Cc1ccccc1 | -8 | -11 | 0 | 10 | -2
CCn1c(C)c(C(C)=O)c(N2CCN(c3ccccn3)CC2)nc1=S | 66* | 17 | 0 | 67* | 0
O=C(/C=C/c1ccccc1)Oc1ccc(C(=S)N2CCOCC2)cc1 | -5 | 27 | 0 | 21 | -4
CCOc1ccccc1CSc1nc2ccccc2[nH]1 | -2 | -20 | -1 | -4 | 4
Cc1ccc(-c2csc(NC(=O)CSc3nc4ccccc4c(=O)n3CCCN(C)C)n2)cc1 | -8 | -6 | 0 | 27 | 31*
N#CCc1ccccc1C(=O)OCC(=O)N(Cc1ccccc1)Cc1ccccc1 | . | 0 | . | . | .
SMILES | eIF4H FP inh | PABP1 MLLE inh | PERK inh | PABP FP inh | eIF4E-4G inh
CCCc1cc(=O)oc2c(C)c(OS(C)(=O)=O)ccc12 | . | -3 | 0 | . | .
Cn1c(C(=O)N[C@@H](Cc2ccccc2)C(=O)NCCC(=O)O)cc2cc(Cl)ccc21 | 71 | -24 | . | 50 | .
Cc1ccc(-c2noc(C3CCN(S(=O)(=O)c4ccc5c(c4)OCCO5)CC3)n2)o1 | 1 | -10 | -1 | -2 | 0
O=C(O)/C=C\C(=O)O | . | -1 | . | . | .
Oc1ccccc1N=Cc1c(O)ccc2ccccc12 | 86 | -65 | 0 | 118* | 1
CC1(C)CC(=O)C(N=Nc2c(Cl)cc(Cl)cc2Cl)=C(O)C1 | -3 | 4 | 2 | -5 | 1
COc1ccc(N=C2S/C(=C\c3ccc(N4CCOCC4)o3)C(=O)N2CCc2c[nH]c3ccccc23)cc1 | 7 | 68 | 2 | 2 | 2
c1ccc(COc2ccc(OCCCn3cncn3)cc2)cc1 | 1 | 8 | 0 | -6 | -2
N#C/C(=C/c1ccc(OCc2ccc(C(=O)O)cc2)cc1)C(=O)Nc1ccccc1 | 21 | -130 | . | 51* | .
